Screening results as filed in PubChem.
KCNQ2 pot = KCNQ2 (rat) channel potentiation; O88943; CHO-K1 KCNQ2, FluxOR thallium flux fluorescence; stronger effect = higher value; B-score at 10 µM; 0.54% of 310,000 active;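 active means fluorescence ratio B-score at least 3 SD of library B-scores, with initial fluorescence B-score within 3 of them, cut at about 5.3 in these data; same plate scores as AID 2156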;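 further: B-score of peak minus minimum over baseline fluorescence ratio after K+ and Tl+ stimulus; positive B-score means potentiation of KCNQ2 with more thallium influx and brighter signal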
KCNQ2 block = inhibitors of rat KCNQ2 potassium channel | 1.1% of 310,000 active | O88943 | AID 2156 | CHO-K1 KCNQ2, FluxOR thallium flux, 20 min; stronger effect = lower value | B-score at 10 µM;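 active means fluorescence ratio B-score at most minus 3 library SDs, with starting brightness B-score within 2 library SDs, cut at about -5.5 in these data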
* marks the source's active call; other numbers are inactive results; i = inactive; . = no result given. Shown are actives, neighbours in structure and some others; about 1.6% of the full set was active somewhere.

SMILES	KCNQ2 pot	KCNQ2 block
CCOc1ccccc1NC(=O)C(NCC1CCCCC1)c1ccccc1 (stereo not drawn)	-5.8	-5.8*
COCc1cc(CN2CCN(C)CC2)c(O)c2ncccc12	.	i
O=C(NCc1ccccc1Cl)C1CCC(CNc2c(N3CCOCC3)c(=O)c2=O)CC1 (stereo not drawn)	.	i
Cc1cc(/C=N\NC(=O)CC(=O)NC2CCCCC2)c(C)n1-c1cccc(Cl)c1Cl	4.7	i
O=C(/C=C/c1cn(CC(O)CN2CCCCC2)c2ccccc12)c1ccccc1 (stereo not drawn)	-5.7	-5.7*
CCc1ccc2oc(C(=O)NCC(c3ccc(OC)cc3)N3CCCCC3)c(C)c2c1 (stereo not drawn)	-7.1	-7.1*
CC(=O)N1CC[n+]2c(-c3ccc(Cl)cc3Cl)csc21	1.2	i
CC(C)CNC(=S)N(CCCO)Cc1cc2cc3c(cc2[nH]c1=O)OCO3	0.05	i
O=C(CC1CCCCC1)Nc1ccccc1-c1ccccc1	6.5*	i
CCn1c2c(c(=N)c3c1CCC3)CCC2	.	i
O=C1/C(=C/c2cccc3ccccc23)CCCc2ccccc21	-6.6	-6.6*
COc1ccc2c(C)cc(SCC(=O)Nc3nsc(-c4ccc(C)cc4)n3)nc2c1	-6.3	-6.3*
Cc1nnnn1/C(=C\c1ccccc1)C(=O)OCC(=O)NC(C)(C)C	.	i
O=C(Nc1c(-c2ccccc2)nc2ccccn12)c1ccco1	0.57	i
COc1ccc(OC)c(CCNC(=O)Cn2sc3nc(C)cc(C)c3c2=O)c1	-9.3	-9.3*
CC(C)N(CCO)C(=O)CCc1nnc(Cc2cccc(C(F)(F)F)c2)o1	.	i
CCOC(=O)c1c(-c2ccccc2)csc1NC(=O)CSc1nnc(C)s1	.	i
O=C1CC(=O)N(CCNc2ncc(C(F)(F)F)cc2Cl)C(=O)N1	1.7	i
O=C(CN1C(=O)CSc2ccc(S(=O)(=O)N3CCCCC3)cc21)NCc1ccccc1Cl	.	i
O=S(=O)(NCCCN1CCOCC1)c1ccc(Cl)cc1	8*	i
CCN1CCN(c2oc(COc3ccc(-c4ccccc4)cc3)nc2C#N)CC1	.	i
COc1cc(-c2nc(CN(C)Cc3nnc(C)o3)c(C)o2)ccc1F	.	i
O=C(Cc1ccccc1)NCC(=O)OCC(=O)c1cccs1	.	i
Cc1ccc(/C=N/NC(=O)NC23CC4CC(CC(C4)C2)C3)o1	0.29	i
O=C(COc1ccccc1)NC(NC(=S)Nc1ccccc1O)C(Cl)(Cl)Cl (stereo not drawn)	-6.2	-6.2*
SMILES	KCNQ2 pot	KCNQ2 block
CN(C)S(=O)(=O)c1cccc(NC(=O)c2ccc(COc3ccccc3)cc2)c1	-5.8	-5.8*
Cc1ccc(C(C(=O)NCc2ccc(F)cc2)N(C(=O)c2csnn2)C2CC2)cc1 (stereo not drawn)	.	i
CCOc1ccc(Cl)cc1S(=O)(=O)N1CCC(C(=O)NCc2ccco2)CC1	.	i
CC[C@H](NC(=O)c1c(C)c(-c2ccccc2)nc2ccccc12)c1ccccc1	-11	-11*
O=C(Nc1csnn1)c1csnn1	.	i
CC1C/C(=C\c2ccccc2[N+](=O)[O-])c2nc3ccccc3c(C(=O)O)c2C1 (stereo not drawn)	-5.8	-5.8*
CCOC(=O)C(=O)N(Nc1ccc(C)cc1)c1ccc(C)cc1	.	i
Cc1ccc(C(=O)NCc2ccncc2)cc1S(=O)(=O)Nc1cccc(C)c1C	.	i
O=C(C1CCCN(c2ncccn2)C1)N1CCc2ccccc21 (stereo not drawn)	0.12	i
COc1ccccc1NC(=O)Nc1nc(CC(=O)Nc2cc(F)ccc2F)cs1	0.5	i
COc1ccc(NC(=O)c2cc(OC)c(OC)c(OC)c2Br)cc1OC	2.7	i
Cc1cccc(C)c1OCC(=O)Nc1ccc(N2CCOCC2)cc1	0.03	i
CC1OC(Oc2c(-c3cc(O)c(O)c(O)c3)oc3cc(O)cc(O)c3c2=O)C(O)C(O)C1O (stereo not drawn)	.	i
Cc1ccc(NC(=O)CN(Cc2ccco2)Cc2ccccc2O)cc1C	-5.8	-5.8*
CC(C)(C)CN1CCNC(=O)C1CC(=O)N1CCN(c2ccccc2)CC1 (stereo not drawn)	0.51	i
CCOC(=O)C(CCCCOc1cccc(CC)c1)C(=O)OCC	-5.6	-5.6*
O=S(=O)(c1ccccc1)N1CCN=C1SCc1c(F)cccc1Cl	-6.3	-6.3*
O=C(C1CC(=O)N(c2ccc3c(c2)OCCO3)C1)N1CCCC(C(F)(F)F)C1 (stereo not drawn)	0.37	i
COc1ccc(C(=O)NCCC2=CCCCC2)cc1	.	i
CSc1ccc(CN(C)C(=O)C(Cc2ccccc2)NC(=O)c2ccccc2)cc1 (stereo not drawn)	-5.5	-5.5*
COc1ccc(NC(=O)c2cccnc2SC)cc1S(=O)(=O)N1CCCCC1	0.45	i
COc1cc(C(=O)Nc2ccc(N3CCOCC3)cc2)ccc1OCc1c(C)noc1C	.	i
Cc1ccc(S(=O)(=O)NC2c3cccc4cccc(c34)C2Sc2ncccn2)cc1 (stereo not drawn)	-7	-7*
CC(=O)N(c1nnc(-c2cccc(C)c2)s1)C1CCCC1	.	i
O=C(Nc1ccc(Cl)c(Cl)c1)Nc1ccc(Br)cc1F	.	i
SMILES	KCNQ2 pot	KCNQ2 block
COc1cc(CCCN2C(=O)C(=O)NC[C@H]2Cc2cccc3ccccc23)cc(OC)c1OC	9.6*	i
CCOC(=O)C1(Cc2cccc(Cl)c2)CCCN(C(=O)c2cc(C(C)C)nn2C)C1 (stereo not drawn)	.	i
Cc1cc([N+](=O)[O-])cnc1Sc1nccn1C	.	i
CC1CCN(Cc2nnnn2CCCC(=O)N(C)C(C)c2ccccn2)CC1 (stereo not drawn)	0.31	i
O=C(Nc1ccc(Cl)cc1)N(C1=NCCC1)c1ccc(OC(F)F)cc1	-5.7	-5.7*
CCC(CC)COC(=O)C(C#N)c1nc2ccccc2nc1N1CCN(CC)CC1 (stereo not drawn)	.	i
COc1ccc(N2Cc3ccc(C(=O)N/N=C\c4ccc(O)cc4O)cc3C2)cc1	.	i
CCOc1ccc(/C=C2/SC(=O)NC2=S)cc1	26*	i
CCCCN(C)C(=O)c1oc2ccc(S(=O)(=O)N3CCCCCC3)cc2c1C	-5.6	-5.6*
COc1ccc(-n2c(CCc3ccccc3)nnc2SCC(=O)NCc2ccccc2)cc1	.	i
O=S(=O)(c1ccc(Cl)s1)N1CCN(CCc2ccccc2)CC1	0.56	i
CCOc1ccc(C2C(C(=O)OC)=CN(C(C)c3ccccc3)C=C2C(=O)OC)cc1 (stereo not drawn)	-7.4	-7.4*
CC1(C)CC(=O)C(C(c2ccncc2)C2C(=O)CC(C)(C)CC2=O)C(=O)C1	.	i
N=c1c2c(ncn1Cc1ccco1)Oc1ccc3ccccc3c1C2c1ccccc1 (stereo not drawn)	2.1	i
CSCCC(NC(=O)c1ccccc1Cl)C(=O)N1CCC1 (stereo not drawn)	0.67	i
